# Results as given in paper PMC7862700, “An all-to-all approach to the identification of sequence-specific readers for epigenetic DNA modifications on cytosine”.
# Key:
# Assay in all cases: DAPPL (digital affinity profiling via proximity ligation, sequencing); 10 mM Tris-HCl pH 7.5, 50 mM NaCl, 1 mM DTT, 4% glycerol, room temperature, 30 min; GST-TFs on glutathione beads, 16-mer random dsDNA library, 0.1% formaldehyde crosslink after washing; high values mean tight binding
# FEV = target: T1, FEV (Homo sapiens, UniProt Q99581 1-238); details: protein: recombinant; tags: N-terminal GST; dsDNA, one strand shown
# T1 sequence: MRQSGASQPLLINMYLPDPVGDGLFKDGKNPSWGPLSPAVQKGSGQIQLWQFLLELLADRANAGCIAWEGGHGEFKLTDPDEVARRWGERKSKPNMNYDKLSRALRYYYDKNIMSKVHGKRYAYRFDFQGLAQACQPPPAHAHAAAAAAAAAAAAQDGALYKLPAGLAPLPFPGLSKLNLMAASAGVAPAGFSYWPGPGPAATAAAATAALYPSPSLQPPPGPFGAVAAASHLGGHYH
# In short: (§1)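 Each value of binding signal is a hexamer's read frequency for a factor divided by the same hexamer's frequency in the tag-only sample. Barcoded, bead-captured GST fusions of human transcription factors made in yeast were pooled with that sample and incubated with 200 nmole of a random double-stranded 16-mer DNA library in Tris/NaCl/DTT/glycerol buffer at room temperature for 30 min. Washing, 0.1% formaldehyde crosslinking, proximity ligation, PCR and Illumina NextSeq500 sequencing followed.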
# ETV5 = ETV5 (Homo sapiens, UniProt P41161 1-510); details: protein: recombinant; tags: N-terminal GST; dsDNA, one strand shown
# In short: as §1
# HSF1 = HSF1 (Homo sapiens, UniProt Q00613 1-529); details: protein: recombinant; tags: N-terminal GST; chain copies: 3; dsDNA, one strand shown
# In short: as §1
# SPIC = target: T2, SPIC (Homo sapiens, UniProt Q8N5J4 1-248); details: protein: recombinant; tags: N-terminal GST; dsDNA, one strand shown
# T2 sequence: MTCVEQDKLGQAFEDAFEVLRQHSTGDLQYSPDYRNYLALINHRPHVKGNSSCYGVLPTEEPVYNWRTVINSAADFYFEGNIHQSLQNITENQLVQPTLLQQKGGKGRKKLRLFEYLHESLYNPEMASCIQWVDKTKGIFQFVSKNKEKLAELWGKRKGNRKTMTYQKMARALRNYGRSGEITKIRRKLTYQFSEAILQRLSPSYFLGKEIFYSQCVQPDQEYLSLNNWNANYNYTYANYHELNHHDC
# In short: as §1
# ELF4 = ELF4 (Homo sapiens, UniProt Q99607 1-663); details: protein: recombinant; tags: N-terminal GST; dsDNA, one strand shown
# In short: as §1
# ELK4 = target: T3, ELK4 (Homo sapiens, UniProt P28324-2 1-405); details: protein: recombinant; tags: N-terminal GST; dsDNA, one strand shown
# T3 sequence: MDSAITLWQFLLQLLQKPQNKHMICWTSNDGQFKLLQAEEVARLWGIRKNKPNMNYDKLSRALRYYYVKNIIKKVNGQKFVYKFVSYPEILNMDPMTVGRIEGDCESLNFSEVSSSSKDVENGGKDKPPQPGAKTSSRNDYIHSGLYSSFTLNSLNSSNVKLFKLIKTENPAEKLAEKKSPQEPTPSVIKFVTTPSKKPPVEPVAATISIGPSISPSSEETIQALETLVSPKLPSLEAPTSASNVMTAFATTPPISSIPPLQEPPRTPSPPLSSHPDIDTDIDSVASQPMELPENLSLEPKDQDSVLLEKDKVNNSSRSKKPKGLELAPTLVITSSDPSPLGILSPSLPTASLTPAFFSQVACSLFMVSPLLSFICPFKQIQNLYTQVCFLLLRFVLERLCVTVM
# In short: as §1
# ETV2 = target: T4, ETV2 (Homo sapiens, UniProt O00321 1-342); details: protein: recombinant; tags: N-terminal GST; dsDNA, one strand shown
# T4 sequence: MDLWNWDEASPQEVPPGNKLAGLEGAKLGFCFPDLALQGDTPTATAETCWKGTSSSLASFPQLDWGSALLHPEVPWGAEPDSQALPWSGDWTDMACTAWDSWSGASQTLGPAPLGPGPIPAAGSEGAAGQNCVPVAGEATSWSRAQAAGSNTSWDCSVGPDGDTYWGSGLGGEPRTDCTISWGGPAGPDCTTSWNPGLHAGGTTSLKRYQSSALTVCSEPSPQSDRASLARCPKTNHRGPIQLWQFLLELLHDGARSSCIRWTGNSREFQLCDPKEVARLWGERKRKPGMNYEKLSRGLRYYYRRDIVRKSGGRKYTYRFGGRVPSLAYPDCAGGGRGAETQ
# In short: as §1
# ELF3 = target: T5, ELF3 (Homo sapiens, UniProt P78545 1-371); details: protein: recombinant; tags: N-terminal GST; dsDNA, one strand shown
# T5 sequence: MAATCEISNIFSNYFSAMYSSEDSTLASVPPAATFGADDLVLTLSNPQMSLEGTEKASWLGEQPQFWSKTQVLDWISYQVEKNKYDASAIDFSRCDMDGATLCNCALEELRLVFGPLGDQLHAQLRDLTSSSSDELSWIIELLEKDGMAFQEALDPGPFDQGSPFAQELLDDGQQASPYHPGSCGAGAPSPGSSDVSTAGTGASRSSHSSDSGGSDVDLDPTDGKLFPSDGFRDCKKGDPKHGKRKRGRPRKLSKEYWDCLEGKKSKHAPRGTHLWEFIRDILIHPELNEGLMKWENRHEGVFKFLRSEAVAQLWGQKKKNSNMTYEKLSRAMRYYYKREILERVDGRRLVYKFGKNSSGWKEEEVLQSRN
# In short: as §1
# CRX = CRX (Homo sapiens, UniProt O43186 1-299); details: protein: recombinant; tags: N-terminal GST; dsDNA, one strand shown
# In short: as §1
# ETV1 = ETV1 (Homo sapiens, UniProt P50549 1-477); details: protein: recombinant; tags: N-terminal GST; dsDNA, one strand shown
# In short: as §1
# ERF = target: T6, ERF (Homo sapiens, UniProt P50548 1-548); details: protein: recombinant; tags: N-terminal GST; dsDNA, one strand shown
# T6 sequence: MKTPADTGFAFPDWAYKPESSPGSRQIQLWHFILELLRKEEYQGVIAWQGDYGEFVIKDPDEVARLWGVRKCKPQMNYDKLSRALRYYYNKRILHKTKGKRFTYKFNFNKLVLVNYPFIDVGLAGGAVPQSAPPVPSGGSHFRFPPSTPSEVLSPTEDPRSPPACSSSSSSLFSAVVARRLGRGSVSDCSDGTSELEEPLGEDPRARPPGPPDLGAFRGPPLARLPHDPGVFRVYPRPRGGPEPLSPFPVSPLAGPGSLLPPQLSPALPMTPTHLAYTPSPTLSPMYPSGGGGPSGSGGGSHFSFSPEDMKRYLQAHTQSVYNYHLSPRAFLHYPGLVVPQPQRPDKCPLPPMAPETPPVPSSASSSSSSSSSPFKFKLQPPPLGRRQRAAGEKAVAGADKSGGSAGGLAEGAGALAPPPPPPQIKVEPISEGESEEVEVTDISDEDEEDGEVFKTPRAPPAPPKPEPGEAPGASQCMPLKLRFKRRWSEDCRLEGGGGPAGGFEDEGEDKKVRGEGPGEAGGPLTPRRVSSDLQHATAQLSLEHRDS
# In short: as §1
# ETV3L = target: T7, ETV3L (Homo sapiens, UniProt Q6ZN32 1-361); details: protein: recombinant; tags: N-terminal GST; dsDNA, one strand shown
# T7 sequence: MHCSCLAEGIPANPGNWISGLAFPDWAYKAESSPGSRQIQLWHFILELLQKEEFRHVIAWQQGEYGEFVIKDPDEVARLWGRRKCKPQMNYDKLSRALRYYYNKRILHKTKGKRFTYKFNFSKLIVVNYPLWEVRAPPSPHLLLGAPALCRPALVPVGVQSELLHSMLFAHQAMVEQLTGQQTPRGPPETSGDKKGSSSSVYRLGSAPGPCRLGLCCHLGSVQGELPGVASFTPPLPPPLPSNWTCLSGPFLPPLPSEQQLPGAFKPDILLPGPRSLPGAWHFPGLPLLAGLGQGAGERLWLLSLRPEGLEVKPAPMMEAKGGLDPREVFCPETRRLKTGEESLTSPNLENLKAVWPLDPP
# In short: as §1
# ETS2 = target: T8, ETS2 (Homo sapiens, UniProt P15036 1-469); details: protein: recombinant; tags: N-terminal GST; dsDNA, one strand shown
# T8 sequence: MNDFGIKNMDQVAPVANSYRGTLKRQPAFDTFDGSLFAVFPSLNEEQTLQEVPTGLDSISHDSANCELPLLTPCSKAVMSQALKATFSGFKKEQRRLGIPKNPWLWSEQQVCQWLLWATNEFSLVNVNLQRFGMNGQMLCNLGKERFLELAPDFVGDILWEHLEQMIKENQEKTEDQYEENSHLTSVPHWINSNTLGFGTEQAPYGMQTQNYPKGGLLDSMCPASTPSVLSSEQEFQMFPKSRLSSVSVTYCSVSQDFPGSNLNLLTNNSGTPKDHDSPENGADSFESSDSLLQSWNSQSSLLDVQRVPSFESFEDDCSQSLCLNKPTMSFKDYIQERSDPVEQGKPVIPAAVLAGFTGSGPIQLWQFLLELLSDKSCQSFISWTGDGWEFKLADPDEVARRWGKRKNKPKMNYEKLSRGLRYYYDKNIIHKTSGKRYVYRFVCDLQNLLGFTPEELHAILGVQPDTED
# In short: as §1
# SPDEF = target: T9, SPDEF (Homo sapiens, UniProt O95238 1-335); details: protein: recombinant; tags: N-terminal GST; dsDNA, one strand shown
# T9 sequence: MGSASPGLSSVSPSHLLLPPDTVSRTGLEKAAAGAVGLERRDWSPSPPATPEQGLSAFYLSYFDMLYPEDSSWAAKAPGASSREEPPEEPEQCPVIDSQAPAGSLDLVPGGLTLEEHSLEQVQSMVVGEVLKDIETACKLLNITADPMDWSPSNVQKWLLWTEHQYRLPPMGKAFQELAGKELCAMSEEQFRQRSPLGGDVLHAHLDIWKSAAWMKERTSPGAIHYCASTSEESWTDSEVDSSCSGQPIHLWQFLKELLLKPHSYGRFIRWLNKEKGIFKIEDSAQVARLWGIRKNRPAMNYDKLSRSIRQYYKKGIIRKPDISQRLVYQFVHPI
# In short: as §1
# ETV7 = target: T10, ETV7 (Homo sapiens, UniProt Q9Y603 1-341); details: protein: recombinant; tags: N-terminal GST; dsDNA, one strand shown
# T10 sequence: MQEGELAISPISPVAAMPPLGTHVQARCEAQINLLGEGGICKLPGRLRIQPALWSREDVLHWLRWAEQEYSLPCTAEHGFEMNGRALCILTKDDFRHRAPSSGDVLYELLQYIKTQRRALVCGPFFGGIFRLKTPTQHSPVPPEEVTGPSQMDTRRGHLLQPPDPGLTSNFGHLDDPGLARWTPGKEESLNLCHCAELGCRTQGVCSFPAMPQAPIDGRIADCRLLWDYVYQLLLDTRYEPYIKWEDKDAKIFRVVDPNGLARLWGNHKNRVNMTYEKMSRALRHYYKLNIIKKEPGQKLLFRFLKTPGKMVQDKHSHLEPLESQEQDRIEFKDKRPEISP
# In short: as §1
# ELF5 = target: T11, ELF5 (Homo sapiens, UniProt Q9UKW6-2 1-255); details: protein: recombinant; tags: N-terminal GST; dsDNA, one strand shown
# T11 sequence: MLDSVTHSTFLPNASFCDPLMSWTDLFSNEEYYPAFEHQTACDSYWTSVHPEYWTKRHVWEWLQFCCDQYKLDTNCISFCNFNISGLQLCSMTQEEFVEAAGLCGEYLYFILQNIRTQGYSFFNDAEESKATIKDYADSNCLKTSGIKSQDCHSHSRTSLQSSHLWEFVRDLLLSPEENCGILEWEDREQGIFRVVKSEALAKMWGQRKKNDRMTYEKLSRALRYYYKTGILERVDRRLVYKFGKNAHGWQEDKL
# In short: as §1
# ETV3 = target: T12, ETV3 (Homo sapiens, UniProt P41162-2 1-143); details: protein: recombinant; tags: N-terminal GST; dsDNA, one strand shown
# T12 sequence: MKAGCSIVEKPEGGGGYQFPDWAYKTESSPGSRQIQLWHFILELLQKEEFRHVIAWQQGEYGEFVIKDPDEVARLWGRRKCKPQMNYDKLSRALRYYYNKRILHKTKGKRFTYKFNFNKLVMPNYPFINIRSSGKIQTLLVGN
# In short: as §1
# ETV6 = ETV6 (Homo sapiens, UniProt P41212 1-452); details: protein: recombinant; tags: N-terminal GST; dsDNA, one strand shown
# In short: as §1
# Chain of ETV5 (P41161 whole entry): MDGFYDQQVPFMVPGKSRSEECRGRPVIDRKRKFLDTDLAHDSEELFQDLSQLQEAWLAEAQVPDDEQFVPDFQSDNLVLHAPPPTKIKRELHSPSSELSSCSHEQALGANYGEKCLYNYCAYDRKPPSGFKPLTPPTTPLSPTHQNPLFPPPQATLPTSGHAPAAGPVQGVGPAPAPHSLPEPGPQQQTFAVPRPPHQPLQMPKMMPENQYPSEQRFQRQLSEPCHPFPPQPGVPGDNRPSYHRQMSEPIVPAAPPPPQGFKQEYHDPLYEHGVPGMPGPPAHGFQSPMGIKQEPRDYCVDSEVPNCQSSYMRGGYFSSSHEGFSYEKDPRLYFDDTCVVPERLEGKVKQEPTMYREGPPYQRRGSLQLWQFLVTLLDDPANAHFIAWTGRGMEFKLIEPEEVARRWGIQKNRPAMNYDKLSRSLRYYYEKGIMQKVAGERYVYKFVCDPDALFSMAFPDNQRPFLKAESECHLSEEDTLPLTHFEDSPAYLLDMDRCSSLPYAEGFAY
# Chain of ETV6 (P41212 whole entry): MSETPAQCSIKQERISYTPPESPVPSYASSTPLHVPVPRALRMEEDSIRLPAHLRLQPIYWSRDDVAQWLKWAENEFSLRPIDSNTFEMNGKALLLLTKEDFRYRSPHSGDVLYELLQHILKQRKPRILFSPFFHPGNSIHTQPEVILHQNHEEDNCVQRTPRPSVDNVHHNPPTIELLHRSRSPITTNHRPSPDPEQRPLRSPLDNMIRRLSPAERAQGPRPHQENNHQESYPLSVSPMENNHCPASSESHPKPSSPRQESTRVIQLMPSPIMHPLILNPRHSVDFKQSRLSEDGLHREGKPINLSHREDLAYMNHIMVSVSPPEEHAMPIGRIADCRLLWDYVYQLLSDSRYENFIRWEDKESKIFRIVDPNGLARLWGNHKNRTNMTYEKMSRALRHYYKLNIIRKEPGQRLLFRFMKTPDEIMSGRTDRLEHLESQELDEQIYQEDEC
# Chain of ELF4 (Q99607 whole entry): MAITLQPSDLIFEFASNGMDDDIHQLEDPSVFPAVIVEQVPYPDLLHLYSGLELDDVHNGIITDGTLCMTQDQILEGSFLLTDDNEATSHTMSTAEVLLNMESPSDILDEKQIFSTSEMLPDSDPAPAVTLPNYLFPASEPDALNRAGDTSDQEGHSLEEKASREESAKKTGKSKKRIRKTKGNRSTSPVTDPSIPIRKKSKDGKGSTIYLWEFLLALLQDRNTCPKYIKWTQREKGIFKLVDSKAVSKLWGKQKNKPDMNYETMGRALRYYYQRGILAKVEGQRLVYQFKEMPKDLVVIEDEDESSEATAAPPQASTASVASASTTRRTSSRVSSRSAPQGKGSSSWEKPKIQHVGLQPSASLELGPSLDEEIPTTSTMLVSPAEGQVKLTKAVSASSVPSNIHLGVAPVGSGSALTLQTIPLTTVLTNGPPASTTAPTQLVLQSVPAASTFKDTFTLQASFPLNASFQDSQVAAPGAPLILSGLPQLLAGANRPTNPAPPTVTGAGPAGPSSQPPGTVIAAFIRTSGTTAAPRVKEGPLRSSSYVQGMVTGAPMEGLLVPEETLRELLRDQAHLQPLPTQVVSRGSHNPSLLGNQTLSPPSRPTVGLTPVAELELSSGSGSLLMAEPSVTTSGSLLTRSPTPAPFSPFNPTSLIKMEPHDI
# Chain of CRX (O43186 whole entry): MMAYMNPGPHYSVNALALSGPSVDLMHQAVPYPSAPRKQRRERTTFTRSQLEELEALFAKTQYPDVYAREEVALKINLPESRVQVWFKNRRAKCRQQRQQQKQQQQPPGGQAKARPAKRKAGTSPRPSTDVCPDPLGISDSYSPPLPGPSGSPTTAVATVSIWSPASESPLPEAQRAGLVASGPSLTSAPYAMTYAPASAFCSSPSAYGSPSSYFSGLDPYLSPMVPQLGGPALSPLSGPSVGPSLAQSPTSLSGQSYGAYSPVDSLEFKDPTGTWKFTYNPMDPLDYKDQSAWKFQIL
# Chain of HSF1 (Q00613 whole entry): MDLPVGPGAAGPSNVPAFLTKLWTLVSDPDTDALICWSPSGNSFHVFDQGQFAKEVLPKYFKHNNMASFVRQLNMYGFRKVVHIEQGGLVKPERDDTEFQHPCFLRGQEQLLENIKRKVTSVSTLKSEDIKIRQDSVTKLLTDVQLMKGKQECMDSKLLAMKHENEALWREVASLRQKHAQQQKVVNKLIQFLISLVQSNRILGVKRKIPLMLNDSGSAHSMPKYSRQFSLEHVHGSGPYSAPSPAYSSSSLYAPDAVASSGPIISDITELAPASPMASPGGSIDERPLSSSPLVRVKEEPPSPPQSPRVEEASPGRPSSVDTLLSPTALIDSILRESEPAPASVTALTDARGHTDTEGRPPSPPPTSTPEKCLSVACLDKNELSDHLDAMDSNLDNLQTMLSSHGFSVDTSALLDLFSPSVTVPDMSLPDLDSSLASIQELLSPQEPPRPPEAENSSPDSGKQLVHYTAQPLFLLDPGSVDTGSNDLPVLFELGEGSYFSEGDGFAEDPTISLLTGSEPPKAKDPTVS
# Chain of ETV1 (P50549 whole entry): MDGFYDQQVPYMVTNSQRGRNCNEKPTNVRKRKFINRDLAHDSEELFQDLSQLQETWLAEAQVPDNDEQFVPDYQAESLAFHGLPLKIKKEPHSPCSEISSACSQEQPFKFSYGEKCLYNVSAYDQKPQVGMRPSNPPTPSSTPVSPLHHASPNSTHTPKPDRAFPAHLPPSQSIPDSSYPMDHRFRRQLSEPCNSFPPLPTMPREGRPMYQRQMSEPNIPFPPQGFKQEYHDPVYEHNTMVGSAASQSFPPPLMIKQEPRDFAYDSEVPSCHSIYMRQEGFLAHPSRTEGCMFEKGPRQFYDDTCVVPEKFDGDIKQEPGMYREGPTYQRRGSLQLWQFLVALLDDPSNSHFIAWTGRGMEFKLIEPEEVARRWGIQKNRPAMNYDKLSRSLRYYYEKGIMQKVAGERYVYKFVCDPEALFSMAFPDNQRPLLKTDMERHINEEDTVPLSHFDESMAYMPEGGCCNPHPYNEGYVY
sequence,measurement,setting,value
AGCTCC,binding signal,FEV,"1.26 fold enrichment (6-mer frequency, TF over GST control)"
same,binding signal,ETV5,"1.29 fold enrichment (6-mer frequency, TF over GST control)"
same,binding signal,HSF1,"1.22 fold enrichment (6-mer frequency, TF over GST control)"
same,binding signal,SPIC,"1.26 fold enrichment (6-mer frequency, TF over GST control)"
same,binding signal,ELF4,"1.43 fold enrichment (6-mer frequency, TF over GST control)"
same,binding signal,ELK4,"1.16 fold enrichment (6-mer frequency, TF over GST control)"
same,binding signal,ETV2,"1.35 fold enrichment (6-mer frequency, TF over GST control)"
same,binding signal,ELF3,"1.33 fold enrichment (6-mer frequency, TF over GST control)"
same,binding signal,CRX,"1.3 fold enrichment (6-mer frequency, TF over GST control)"
same,binding signal,ETV1,"1.29 fold enrichment (6-mer frequency, TF over GST control)"
same,binding signal,ERF,"1.24 fold enrichment (6-mer frequency, TF over GST control)"
same,binding signal,ETV3L,"1.25 fold enrichment (6-mer frequency, TF over GST control)"
same,binding signal,ETS2,"1.33 fold enrichment (6-mer frequency, TF over GST control)"
same,binding signal,SPDEF,"1.4 fold enrichment (6-mer frequency, TF over GST control)"
same,binding signal,ETV7,"1.17 fold enrichment (6-mer frequency, TF over GST control)"
same,binding signal,ELF5,"1.2 fold enrichment (6-mer frequency, TF over GST control)"
same,binding signal,ETV3,"1.22 fold enrichment (6-mer frequency, TF over GST control)"
same,binding signal,ETV6,"1.32 fold enrichment (6-mer frequency, TF over GST control)"
